Bioassay records from PubChem BioAssay.
Sampled rows, rich in hits. Any-hit rate of the full collection: about 17%.
TGFb SMAD3 inh = qHTS for Inhibitors of TGF-b; HepG2 CAGA-GFP TGF-b/SMAD3 reporter, GFP fluorescence, 18 h; TGF-beta stimulated, 500 pg/mL final; Potency, µM (highest dose often 46.1 µM), for inactives: at the top dose activity, negative = inhibition, hits mostly inhibitors; 1.2% of 410,000 active; AID 588855, 2011; note: % is set by controls: 0 for no effect and ±100 for the full control effect; nearly all actives have a fitted effect of over 65% in size
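First, reporter cells (HEPG2 CAGA-GFP) rested 2 h at 37 degrees C. Next, compounds were pinned in and TGF-beta added to 500 pg/mL final. After 18 h, GFP was imaged per cell and summed per well.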
TDP1 cell CPT = qHTS for Inhibitors of human tyrosyl-DNA phosphodiesterase 1 (TDP1): qHTS in cells in presence of CPT. Potency, µM (titrated, usually from 46.2 µM), for inactives: top-dose activity change, negative = growth inhibition, hits mostly inhibitors. 12% of 420,000 active. chicken DT40 Tdp1-/-;hTDP1 cells + 20 nM CPT, ATP luminescence, 48 h; note: % is set by controls: 0 for no effect and ±100 for the full control effect; nearly all actives have a fitted effect of over 55% in size
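Cell growth measured by CellTiter-Glo luminescence after a minimum 48 h, 37 C compound exposure with 20 nM CPT in Tdp1-knockout DT40 cells stably expressing hTDP1, seeded 400/well; qHTS titration format.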
HT1080-NT tox = qHTS for induction of synthetic lethality in tumor cells producing 2HG: qHTS for the HT-1080-NT fibrosarcoma cell line; HT-1080-NT fibrosarcoma viability, CellTiter-Glo ATP luminescence, 48 h; AID 686970, 2013; 1.6% of 360,000 active; Potency, µM (top dose mostly 46.1 µM), for the others: at the highest dose activity, negative = less viability, hits mostly cytotoxic;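 note: NT is the 2HG producing partner of a matched IDH1 knockdown line; 0% = DMSO-treated cells and -100% = media-only wells without cells; nearly all actives have a fitted effect of over 55% in size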
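750 cells/well, RPMI + 5% FBS; 2 h settle, compound pin-transfer, 48 h at 37 degrees C. CellTiter-Glo 10 min RT, luminescence. Normalized to DMSO and media-only wells.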
DT40 TDP1 no CPT = qHTS for Inhibitors of human tyrosyl-DNA phosphodiesterase 1 (TDP1): qHTS in cells in absence of CPT; DT40 Tdp1-/- hTDP1 cells, no CPT, ATP luminescence, 48 h; Potency, µM (titrated, usually from 46.2 µM), inactives show at the highest dose activity change, negative = growth inhibition, hits mostly inhibitors; 15% of 420,000 active; note: % is set by controls: 0 for no effect and ±100 for the full control effect; nearly all actives have a fitted effect of over 55% in size
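Stably hTDP1-transfected Tdp1-null chicken DT40 cells were treated with library compounds minus camptothecin and grown for at least 48 hr at 37 °C, after which cellular ATP was quantified by luminescence.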
HT1080 IDH1KD tx = qHTS for induction of synthetic lethality in tumor cells producing 2HG: qHTS for the HT-1080-IDH1KD cell line | HT-1080 IDH1 knockdown viability, ATP luminescence, 48 h | Potency, µM (highest dose often 46.1 µM), for the others: at the highest dose activity, negative = toxicity, actives largely listed as cytotoxic | 2% of 360,000 active | AID 686971, 2013;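 note: 0% = DMSO wells and -100% = cell-free medium wells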
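HT-1080-IDH1KD cells (IDH1 knocked down), 750/well in RPMI with 5% FBS, treated with compound 48 h at 37 degrees C. Viability by CellTiter-Glo luminescence, normalised to DMSO and no-cell wells; concentration-response curves classed.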
HepG2 tox = qHTS for Inhibitors of TGF-b: Cytotox Counterscreen; HepG2 CAGA-GFP viability, ATP luminescence, 18 h; Potency, µM (titrated, usually from 46.1 µM), for inactives: at the top dose activity change, negative = cytotoxicity, usual class: cytotoxic; 0.76% of 410,000 active; AID 588856, 2011
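HepG2 CAGA-GFP cells (1000/well, DMEM with 1% FBS) received compound, then TGF-beta at 500 pg/mL final, and were incubated 18 hours at 37 degrees C. Viability was read by CellTiter-Glo luminescence. Media-only wells were set as complete cell-killing and DMSO as no toxicity.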
* = called active by the depositor; ? = inconclusive; · = no result given; [ ] = dose if it differs, or a comment. Calls come from the whole dose curve; as a rule, active = well fitted curve in the direction sought with a large enough effect; inconclusive = small, poorly fitted or top-dose-only effect, or another doubt; inactive = no such curve, though single readings can be large; an effect the other way counts as inactive or inconclusive. Potency is the fitted concentration of half-maximal effect.

SMILES	TGFb SMAD3 inh	TDP1 cell CPT	HT1080-NT tox	DT40 TDP1 no CPT	HT1080 IDH1KD tx	HepG2 tox
OC(c1cccc(Cl)c1)c1nc(-c2ccccc2)cs1 (configuration not stated)	-28%	?	?	-19%	-21%	-21%
CC(C)(C)NC(=O)C(c1cc2ccccc2o1)n1c(-c2ccc(-c3ccccc3)cc2)nc2ccccc21 (configuration not stated)	·	16µM*	?	?	?	·
Cc1ccc(S(=O)(=O)N(C)CCN(C)S(=O)(=O)c2ccc(C)cc2)cc1	0%	?	15%	23µM*	1%	-13%
COc1ccc(-c2noc(CCC(=O)NCc3ccc(C)cc3)n2)cc1	5%	-28%	·	-14%	·	-11%
Cc1ccc(C)c(OCC(=O)N/N=C/c2c(C)nn(-c3ccccc3)c2Cl)c1C	-46%	15µM*	12%	7.3µM*	4%	4%
CCc1cc(Cn2nc(-c3ccccc3)cc2C(=O)NCc2cccc(Br)c2)on1	?	?	-5%	16µM*	-12%	-22%
CCN(CC)C(=O)C1=C(C)N(Cc2ccc(C(C)(C)C)cc2)C(=O)C(CC(=O)NCCCCc2ccccc2)C1 (configuration not stated)	14µM*	-103%	?	?	?	-58%
CC(=O)c1ccc(-c2ccc(C(=O)Nc3nc(C)c(C(C)=O)s3)o2)cc1	-2%	-26%	3%[9.24 µM]	-19%	13%	7%
CC(C)(C)c1ccc(C(CC(=O)O)NC(=O)Cc2ccccc2)cc1 (configuration not stated)	7%	26%	7%	-1%	5%	11%
O=C(CNC(=O)c1cc(Cl)cc([N+](=O)[O-])c1)NC1CC1	4%	-8%	15%	14%	8%	3%
COc1ccc(NC(=O)c2ccc(CN3CCc4ccccc4C3)cc2)c(OC)c1	-29%	23µM*	2%	?	8%	-8%
CCCCN(C=O)c1c(CC)nc2c(OCc3ccc(C(F)(F)F)cc3)cccn12	?	12µM*	?	12µM*	?	-44%
Cc1csc(NC(=O)Nc2cccc(Cl)c2)n1	-5%	?	-2%	23µM*	-10%	-24%
CCc1ccc(NC(=O)Cn2ncc3c(C)n(Cc4cccc(Cl)c4)c(C)c3c2=O)cc1	47%	?	·	?	·	5%
CS(=O)(=O)Nc1cccc(-c2ccc3ncnc(N4CCNCC4)c3c2)c1	·	15µM*	·	?	·	·
CCOC(=O)c1ccc(N2CCOCC2)c(NC(=O)c2ccc3c(c2)OCO3)c1	-3%	-19%	-9%	-19%	-10%	-3%
O=C1[C@H]2[C@@H](c3ccc(C(F)(F)F)cc3)N[C@]3(CCCN(Cc4ccc(C(F)(F)F)cc4)C3=O)[C@H]2C(=O)N1Cc1ccccc1	-18%	18µM*	-17%	18µM*	?	-37%
CNc1ccc(/C=C/c2ccccc2)cc1	-24%	?	·	?	·	-33%
COc1ccc2c(c1)c1ccc3c(c1n2C)C(=O)C=CC3=O	?	0.73µM*	-2%	0.52µM*	-5%	-22%
CCC(c1nnnn1Cc1ccc2c(c1)OCO2)N1CCN(c2ccc(F)cc2)CC1 (configuration not stated)	-21%	21µM*	-29%	?	-19%	-17%
CNC(=S)N/N=C/c1cn(CCOc2ccccc2OC)c2ccccc12	-17%	3.7µM*	-10%	6.5µM*	-18%	-1%
O=C(N1CCOCC1)N1CCN(CC(O)COc2ccc3ccccc3c2)CC1 (configuration not stated)	9%	1%	-8%	-29%	-2%	-2%
CCCCNC(=O)C1(C)CCN1C(=O)c1csnn1 (configuration not stated)	3%	-11%	?	-11%	7%	2%
COc1ccc(S(=O)(=O)NCc2ccncc2)cc1NC(=O)c1ccccc1F	-9%	?	-14%	-26%	-11%	-8%
Clc1ncc(CN2CCN(Cc3ccccc3)CC2)s1	7%	7%	4%	11%	2%	7%
SMILES	TGFb SMAD3 inh	TDP1 cell CPT	HT1080-NT tox	DT40 TDP1 no CPT	HT1080 IDH1KD tx	HepG2 tox
N#C/C(=C\c1c(N2CCN(c3ccccc3)CC2)nc2ccccn2c1=O)C(N)=O	5%	-16%	-3%	-19%	11%	0%
COc1cccc(-c2ncc3ccccc3c2COC(=O)c2ccc(C(C)(C)C)cc2)c1	-4%	?	-15%	?	?	-30%
CCCCOP(=O)(OCCCC)C(Nc1ccccc1)c1ccc2c(c1)OCO2 (configuration not stated)	?	?	-7%	13µM*	-26%	-27%
CCn1c(/C=C/c2ccccc2)nc2ccccc2c1=O	-24%	?	-4%	?	-13%	-26%
O/N=C/c1ccc2cccc(OCc3ccccc3)c2n1	-22%	-4%	-4%	-2%	-2%	-9%
COc1ccc(N2CCN(C(=O)CN3CCN(c4nc(-c5ccc(F)cc5)cs4)CC3)CC2)cc1	-8%	5.8µM*	-6%	7.3µM*	2%	-2%
Cc1ccc(NC(=O)CSc2nc(NS(=O)(=O)c3ccccc3)cc(=O)[nH]2)cc1	-3%	-3%	5%	1%	5%	-1%
COc1cccc(NC(=O)c2ccc3c(O)c(S(=O)(=O)c4ccccc4)c(=O)[nH]c3c2)c1	3%	23µM*	4%	?	6%	4%
COC(=O)c1ccc(-c2ccc([C@H]3[C@H]4C=CC[C@@H](C)[C@@H]4C(=O)N3Cc3ccccc3)c(F)c2)cc1	?	6.5µM*	?	3.3µM*	?	-11%
COc1ccc(OC)c(S(=O)(=O)N2CCN(C34CC5CC(CC(C5)C3)C4)CC2)c1	?	?	-5%	16µM*	-10%	-20%
